A selection: hits, their analogues and other compounds. The true share with any hit is near 2.6%.
LGR2 inh: inhibitors of bursicon-induced Drosophila LGR2 receptor cAMP signaling. HEK293 LGR2, CRE-luciferase, bursicon-stimulated, 4 h. inhibition, % at 9.99 µM. 0.35% of 380,000 active. AID 720647;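 active means drop in luminescence signal, shown as inhibition above about 50% in the replicate tests, limit read from the data, passing the limit was not always enough; inconclusive means probably only some replicates passing the limit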;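 further: agonist challenge used bursicon conditioned medium at about half maximal strength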
EBV LMP1 NFkB: reduces LMP1-driven NF-kappaB luciferase signal. LMP1-induced NF-kappaB luciferase reporter cells, luminescence. inhibition, % at 12.5 µM. 0.69% of 350,000 active; in the data active means inhibition above about 41%; inconclusive means no clear call, values can overlap the other calls;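 further: 0% = neutral control wells and 100% = reference inhibitor control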
TWEAK-Fn14 inh: blocks TWEAK-Fn14 interaction in a reporter cell assay; 2% of 360,000 active; TWEAK-stimulated Fn14 reporter cells, luciferase luminescence, 8 h; inhibition, % at 10 µM; in the data active means inhibition above about 50%
TROY NFkB inh: blocks TROY-dependent signaling in reporter cells; Q293 LMP1-TROYcd NF-kB luciferase reporter, 4 h; inhibition, % at 10 µM; 0.98% of 360,000 active;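 active means compounds whose plate-normalised and pattern-corrected inhibition of the luciferase reporter signal at the single screening dose is 50% or more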
EWS-Fli inh: blocks EWS/Fli oncoprotein-driven transcription; A673 NR0B1-luciferase reporter, viability-normalised; inhibition, % at 12.6 µM; 0.67% of 350,000 active;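 active means mean inhibition of at least 50% after viability correction, with every replicate also passing that limit; inconclusive means mean reaches 50% but only one of two replicates passes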;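 further: firefly luciferase signal divided by Alamar Blue viability fluorescence both relative to DMSO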
The depositor's hits bear a star; ? = inconclusive; · = no result given.

SMILES	LGR2 inh	EBV LMP1 NFkB	TWEAK-Fn14 inh	TROY NFkB inh	EWS-Fli inh
O=C(NCCNC(=O)c1ccco1)c1ccc(F)cc1	7	-2	6	22	2
Cc1ccccc1-c1ccccc1[C@H]1[C@@H](C#N)N(C(=O)c2ccccc2)[C@H]1CO	-9	·	·	·	20
Cc1cc(Cl)c2ccc3ccccc3c2n1	18	-2	-3	-16	-2
OC[C@@H]1[C@H](c2ccc(-c3cccc(F)c3)cc2)[C@H]2CN(CCC(F)(F)F)CCCCN12	5	·	·	·	14
C[C@H]1CN([C@@H](C)CO)C(=O)Cc2cc(NC(=O)CCN3CCOCC3)ccc2O[C@H]1CN(C)Cc1ccc(C(F)(F)F)cc1	7	·	·	·	60*
CN1c2ccccc2C(C)(C)C12C=Cc1cc(O)ccc1O2 (configuration not stated)	18	-8	53*	34	7
C[N+](C)(C)C[C@H](O)CC(=O)[O-]	-5	51*	-3	2	-1
COc1ccc(/C=N/NC(=O)c2ccc3ccccc3c2)cc1OS(=O)(=O)c1ccc(NC(C)=O)cc1	·	24	52*	37	·
CCOC(=O)N1CCN(C(=O)CCCn2c(=S)[nH]c3ccccc3c2=O)CC1	·	9	6	4	·
CCOc1c(Br)cc(CNc2ccc(N3CCOCC3)cc2)cc1OC	6	8	-1	35	0
CN(C)C(=O)c1cc(Cl)ccc1Sc1cc(Cl)ccc1Cl	·	-18	4	-33	·
COCC#Cc1ccc([C@@H]2[C@@H](CO)N3CCCCN(Cc4cncnc4)C[C@H]23)cc1	-9	·	·	·	-2
C[C@H](CO)N1C[C@H](C)[C@H](CN(C)C(=O)Nc2cccc3ccccc23)Oc2ccc(NC(=O)Cc3cn(C)c4ccccc34)cc2C1=O	-4	·	·	·	6
CCCNC(=O)N1[C@H](CO)[C@@H](c2ccccc2-c2ccc(F)cc2)[C@@H]1C#N	9	·	·	·	-6
COc1cc(C(=O)Nc2cc(-c3cn4cccnc4n3)ccc2C)cc(OC)c1OC	8	1	92*	0	-8
O=C1Nc2ccccc2N(O)N1c1cc(-c2cccc(Cl)c2)no1	·	22	8	-27	·
CCOC(=O)N1CCN(Cc2nc(N)nc(Nc3ccc(Oc4ccccc4)cc3)n2)CC1	·	0	52*	15	·
O=C(NCCc1ccccc1)c1cccc(N2CCCC2=O)c1	·	26	83*	62*	·
Cc1c(CCC(=O)O)c(=O)oc2cc3oc4c(c3cc12)CCCC4	-52	19	51*	12	57*
Cc1ccc(N/C=C/C(=O)c2cccs2)cc1C	63*	-2	46	45	40
CCCCn1c(CN2CCN(c3cccc(Cl)c3)CC2)nc2c1c(=O)[nH]c(=O)n2C	11	10	17	0	58*
O=CNc1cc(-c2ccccc2Oc2ccccc2)cn2c(-c3ccc(F)cc3)cnc12	-12	·	19	8	13
O=C(CN(Cc1ccccc1)C(=O)CCl)c1cccc(Br)c1	25	-4	66*	5	50
O=C(Nc1nccs1)c1cccc(N2C(=O)c3cccc4c([N+](=O)[O-])ccc(c34)C2=O)c1	·	-9	85*	·	·
O=c1c(O)c(-c2ccccc2)oc2cc(O)cc(O)c12	-24	-10	55*	-18	-18
SMILES	LGR2 inh	EBV LMP1 NFkB	TWEAK-Fn14 inh	TROY NFkB inh	EWS-Fli inh
C[C@H](CO)N1C[C@H](C)[C@H](CN(C)Cc2cccc3c2OCCCO3)OCc2cn(nn2)CCCC1=O	20	·	·	·	-3
COc1ccc(OC)c2c1C(=O)C(Cl)=C(Cl)C2=O	90*	25	94*	53*	45
Cc1cc(-c2ccc(C)c(S(=O)(=O)NCc3cccc(Br)c3)c2)on1	14	-7	-12	8	7
CC(=O)Nc1ccc(Nc2cc(C)nc3c(-c4ccccc4)cnn23)cc1	-24	12	68*	15	·
O=C(/C=C/Nc1ccc(F)cc1Br)c1ccccc1	94*	48*	90*	77*	·
C[C@@H]1CN([C@H](C)CO)C(=O)c2cc(NC(=O)Nc3cccc4ccccc34)ccc2O[C@@H](C)CCCCO[C@@H]1CN(C)Cc1ccc(C(=O)O)cc1	25	·	·	·	-2
Cc1c(/C(O)=C2\C(=O)C(=O)N(CCCN(C)C)C2c2ccccc2)cnn1-c1ccccc1 (configuration not stated)	-5	13	82*	86*	-1
O=C(Cc1ccccn1)N1CC(=O)N2[C@H](C1)[C@H](c1ccc(C#CC3CCCCC3)cc1)[C@@H]2CO	5	·	·	·	8
Cc1sc2cc3c(c(C(=O)c4ccccc4)[n+]2c1C)-c1cccc2cccc-3c12	65*	·	·	·	30
COc1cccc2c1C(=O)c1c(O)c3c(c(O)c1C2=O)C[C@@](O)(C(=O)CO)C[C@@H]3O[C@H]1C[C@H](N)[C@@H](O)[C@H](C)O1	·	76*	88*	-3	·
COc1ccc(OCC(O)CNC(C)c2ccccc2)cc1 (configuration not stated)	-18	-1	0	-2	0
O=C(N[C@H]1CC[C@H](CCn2cc(-c3ccccn3)nn2)O[C@H]1CO)c1cccnc1	3	·	·	·	1
COc1cccc(S(=O)(=O)Nc2ccc3c(c2)C(=O)N(C)[C@@H]2CC[C@@H](CC(=O)NCC4CCCCC4)O[C@@H]2CO3)c1	0	·	·	·	10
O=C(COC(=O)c1ccccc1NCCO)NCC1CCCCC1	-28	16	50*	24	-22
Cc1cc(C)c(-c2csc(NC(=O)/C=C/c3cccs3)n2)c(C)c1	4	6	69*	-5	·
O=C(C(=Cc1ccccc1)CN1CCCCC1)c1ccccc1	94*	90*	102*	42	58*
Cn1c(=O)c(C#N)c(-c2ccc(F)cc2)c2cc(C(=O)c3cc(Cl)cc(Cl)c3O)cnc21	9	4	57*	67*	23
CCC(=O)NC(c1ccc(C)cc1)c1cc(Cl)c2cccnc2c1O (configuration not stated)	·	43*	29	-18	·
O=C(NCCCc1ccccc1)c1cccc(NC(=O)C2CCCCC2)c1	1	-3	54*	1	-7
Cc1nn(-c2ccccc2)c2ncc(C(=O)c3cc(Cl)ccc3O)cc12	-11	5	28	5	·
CCCNC(=O)N1[C@@H]2CN(C(=O)c3ccc(F)cc3)c3ccccc3[C@@H]2[C@@H]1CO	15	·	·	·	1
ON=Cc1ccnc2ccccc12	0	-1	20	6	-8
COC(C(=O)C(O)C(C)O)C1Cc2cc3cc(OC4CC(OC5CC(O)C(O)C(C)O5)C(O)C(C)O4)c(C)c(O)c3c(O)c2C(=O)C1OC1CC(OC2CC(OC3CC(O)C(OC)C(C)O3)C(O)C(C)O2)C(O)C(C)O1 (configuration not stated)	5	80*	85*	8	14
N#C/C(=C\C=C\c1ccccc1[N+](=O)[O-])C(=O)NC1CCCCC1	·	-77	82*	-29	·
CC(C)c1ccc(-c2noc(C3CCCN(C(=O)c4ccc(F)cc4F)C3)n2)cc1 (configuration not stated)	·	19	52*	27	·
Cc1ccc2nc(NCCc3ccc(Cl)cc3)c3nncn3c2c1	8	5	-26	-1	-4
CN(C)c1ccc(-c2c(-c3ccc4c(c3)OCO4)noc2-c2ccsc2)cn1	·	-8	-52	-45	·
CCC(=O)N[C@@H]1CC[C@H](CCNC(=O)Nc2ccc(C(F)(F)F)cc2)O[C@H]1CO	-2	·	·	·	-3
Cc1nn(-c2ccccc2)c(C)c1-c1nnc(-c2c(C)nn(-c3ccccc3)c2C)o1	12	3	33	50*	1
C[C@@H]1CN([C@H](C)CO)C(=O)Cc2cc(NC(=O)CCN3CCOCC3)ccc2O[C@H]1CN(C)S(=O)(=O)c1cn(C)cn1	-2	·	·	·	-3
